Screens from PubChem.
The list is not random: actives were taken first. Their share in the collection is about 11%.
PNC inhibitor: perinucleolar compartment assembly inhibition; PC3M PTB-GFP, PNC prevalence imaging, 16 h; active compounds read low; activity change (PNC), negative = inhibition, % at 10 µM; 140,000 tested, 3.1% active; AID 2417;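 active = readout at or below -70, meaning at least 70% loss of cells showing the perinucleolar compartment, a nuclear body marking cancer cells; inconclusive = readout between -30 and a set limit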;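 note: plate controls were DMSO wells for no effect and camptothecin positive control wells for full effect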
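Compounds are pinned in duplicate onto adhered PC3M cells stably expressing GFP-tagged PTB and incubated 16 h at 37 C. Cells are then fixed, nuclei stained with Hoechst, and PNC-positive cells counted.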
ALDH1A1 block: inhibitors of human aldehyde dehydrogenase 1A1; P00352; Purified ALDH1A1, NADH fluorescence, propionaldehyde substrate; Potency, µM (top dose mostly 75.3 µM), for inactives: at the top dose activity, negative = inhibition, usual class: inhibitors; 220,000 tested, 7.3% active; AID 1030;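 note: potency is the fitted concentration of half-maximal effect; plate controls were no enzyme wells and a reference inhibitor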
IMPase inh: membrane-permeable compound that blocks inositol monophosphatase | P97697 | CHO-M1 cells, IP1 accumulation, HTRF TR-FRET ratio | inhibition (IP1 accumulation), % at 46.1 µM | 120,000 tested, under 10 active | AID 901; active = well fitted curve in the direction sought with a large enough effect in the signal ratio, not every such curve was filed as active; inconclusive = small, poorly fitted or top-dose-only effect, or a change in a side signal; inactive = no such curve, though single readings can be large or run the other way; the % refers to the signal ratio;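 note: cells stimulated with carbachol in lithium chloride buffer; plate controls were DMSO basal wells for no effect and reference inhibitor wells for full effect; higher means more IMPase inhibition seen as more IP1 and lower FRET ratio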
Target sequence (P97697 whole entry, looked up): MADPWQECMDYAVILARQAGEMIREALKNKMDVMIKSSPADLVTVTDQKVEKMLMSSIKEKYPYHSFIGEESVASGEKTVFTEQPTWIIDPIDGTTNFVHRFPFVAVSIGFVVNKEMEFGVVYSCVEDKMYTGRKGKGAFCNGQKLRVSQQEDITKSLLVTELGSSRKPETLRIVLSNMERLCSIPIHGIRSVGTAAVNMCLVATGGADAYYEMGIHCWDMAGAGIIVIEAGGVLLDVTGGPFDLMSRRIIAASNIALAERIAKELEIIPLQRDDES
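Cellular IMPase inhibition is scored as a rise in cytosolic IP1, detected by competitive TR-FRET between d2-labelled IP1 and a europium anti-IP1 antibody. M1-expressing CHO cells were stimulated with carbachol for 30 min at 37C, with lithium (50 mM LiCl) present in the buffer.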
HPGD block: inhibitors of human 15-hydroxyprostaglandin dehydrogenase (HPGD). P15428. AID 894. 150,000 tested, 4.3% active. Potency, µM, inactives show at the top dose activity change, negative = inhibition, hits mostly inhibitors. purified HPGD, NADH fluorescence kinetic, PGE2 substrate; note: potency is the fitted concentration of half-maximal effect
Target sequence (P15428 whole entry, looked up): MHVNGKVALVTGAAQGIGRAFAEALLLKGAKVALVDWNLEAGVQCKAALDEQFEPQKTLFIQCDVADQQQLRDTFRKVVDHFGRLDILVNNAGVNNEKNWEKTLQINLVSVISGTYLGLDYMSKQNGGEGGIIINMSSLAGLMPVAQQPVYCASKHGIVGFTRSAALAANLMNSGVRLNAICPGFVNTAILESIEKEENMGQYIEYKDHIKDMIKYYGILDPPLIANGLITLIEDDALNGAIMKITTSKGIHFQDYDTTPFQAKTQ
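NADH formation kinetics: reaction with 30 uM PGE2 and 1 mM NAD+ (final), 20 nM enzyme, Tris-HCl pH 8 with Tween 20, after 15 min compound preincubation at room temperature. Fluorescence change, last versus first of five reads.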
IMPase Li inh: IMPase inhibition in cells with lithium potentiation. CHO-M1 cells, IP1 TR-FRET (IP-One), carbachol + lithium. 210,000 tested, 0.35% active. Potency, µM (highest dose often 59.4 µM), for inactives: at the highest dose activity, negative = IMPase inhibition, actives largely listed as inhibitors; active = well fitted inhibition curve with a large enough effect; inconclusive = small, poorly fitted or top-dose-only effect; inactive = no such curve, though single readings can be large or run the other way;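 note: IP1 builds up when IMPase is blocked and the TR-FRET signal falls; potency is the fitted concentration of half-maximal effect; plate controls were basal vehicle for no effect and high inhibitor control for full effect; nearly all actives have a fitted effect of over 50% in size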
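Test compounds were applied to CHO-M1 cells previously cultured for 16–30 h at 2000 per well. A small lithium amount accompanied them; after 30 min at 37C, IP1 was quantified by TR-FRET.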
Starred values were filed as active, the others as inactive; ? = inconclusive; · = no result shown; [ ] = remark or other dose. Unless noted, calls come from the whole dose curve; as a rule, active = well fitted inhibition curve with a large enough effect (not every such curve was filed as active); inconclusive = small, poorly fitted or top-dose-only effect, or another doubt; inactive = no such curve, though single readings can be large or run the other way. Unless noted, % is set by controls: 0 for no effect and ±100 for the full control effect.

SMILES	PNC inhibitor	ALDH1A1 block	IMPase inh	HPGD block	IMPase Li inh
C/C(=N/NC(=O)CSc1nc2ccccc2n1C)c1ccncc1	·	10µM*	·	·	35%
NCCCC[C@@H](N)C(=O)O	·	1%	·	·	-14%
S=C(NCc1ccco1)Nc1cccc(Cl)c1	-21	?	6	11µM*	-6%
O=C(N/N=C/c1ccncc1)c1ccccc1	24	8%	-1	-2%	4%[38.3 µM]
O=C(O)c1ccc(C(=O)O)cc1	·	2%	·	-3%	-6%
COc1ccc(C2CC(=O)c3c(C)nc(N4CCN(Cc5ccccc5)CC4)nc3C2)cc1OC (stereo not given)	-9	25µM*	?	-16%	5%[38.3 µM]
CC1C/C(=C/c2cccs2)C(=O)/C(=C/c2cccs2)C1 (stereo not given)	-113*	-7%	·	-12%	16%
N#CC1=C(N)Oc2n[nH]c(-c3ccncc3)c2C1c1ccsc1 (stereo not given)	?	-20%	6[1.84 µM]	22µM*	32%[38.3 µM]
C/C(=N/NC(=O)CNC(=O)c1ccccn1)c1ccccc1	?	14µM*	·	?	6%
c1ccc(-c2nc(-c3ccco3)cs2)nc1	-100*	?	-2	-10%	-8%[38.3 µM]
O=C(COC(=O)/C(=C/c1cccs1)c1cccs1)NC(c1ccccc1)c1ccccc1	12	-10%	·	-23%	8%
CC(=O)N1CCN(C(=S)c2ccc([N+](=O)[O-])cc2)CC1	14	22µM*	3	32µM*	13%[38.3 µM]
CC1CCCC(=C\c2ccccc2)/C1=N/O (stereo not given)	2	-8%	·	3.2µM*	-3%
Cc1nc(N2CCC(C)CC2)c2c(C)c(C(=O)O)sc2n1	11	-7%	?	20µM*	?
CC(C)OC(=O)CSc1nnc(-c2cnccn2)n1C	-91*	-14%	-10	-14%	-4%
Cc1ccc(C(=O)NC(=S)Nc2ccc(NC(=O)c3cccs3)cc2)cc1[N+](=O)[O-]	?	13µM*	·	-13%	6%
O=C(NC(=S)NCC1CCCO1)c1ccccc1Br (stereo not given)	26	-2%	·	-5%	0%
Cc1ccc(C(=O)Nc2ccccc2N2CCCCC2)cc1[N+](=O)[O-]	·	-5%	·	·	19%
COc1ccc(/C=C2\SC(c3ccc(C)cc3)=NC2=O)cc1OC	39	?	7	?	6%
COc1ccccc1CNc1ncncc1-c1ccc(C(=O)N(C)C)cc1	·	-9%	·	·	2%
COc1ccc(C)cc1NC(=O)C(Sc1nnc(-c2cccs2)o1)c1ccccc1 (stereo not given)	-2	-6%	·	-25%	13%
Cc1ccccc1NC(=S)NC(NC(=O)c1ccco1)C(Cl)(Cl)Cl (stereo not given)	-120*	9.5µM*	·	-16%	10%
C/C(CCC(=O)OC[C@@H]1O[C@H](C#Cc2ccccc2)C=C[C@@H]1Oc1ccc(C)cc1)=N/OC[C@@H](O)COCc1ccco1	·	0%[13.5 µM]	·	·	·
Cc1cc(C(=O)O)ccc1-n1c(C)cc(/C=C(/C#N)C(=O)Nc2ccccc2)c1C	·	?	·	·	-4%
Cc1ccc(S(=O)(=O)/N=C(/NC(=S)Nc2cccc(C)c2)c2ccccc2)cc1	8	13µM*	-6	20µM*	30%[38.3 µM]
SMILES	PNC inhibitor	ALDH1A1 block	IMPase inh	HPGD block	IMPase Li inh
[O-]/C(=C(\C(=S)NCc1ccccc1)[n+]1ccccc1)c1ccc(Cl)s1	·	18µM*	·	·	-2%
COc1cc2c(cc1OC)C1(CCCC1)C(N)=C2C#N	-100*	6%	8	-12%	12%
Cc1cccc(/C=N\NC(=O)c2csnn2)c1	16	-52%	8	3.2µM*	8%[38.3 µM]
COc1ccc(-c2nc3cnc(N(C)C)nc3n(-c3ccccc3)c2=O)cc1	·	?	·	·	-5%
N#CC(C#N)=C1NC2(CCCC2)Cc2ccccc21	-19	?	·	-3%	5%
O=S(=O)(Cc1ccccc1)c1nnnn1C1CCCCC1	·	12%	·	-1%	17%
CCS(=O)(=O)N1N=C(c2cccc(NS(C)(=O)=O)c2)CC1c1ccc(C)cc1 (stereo not given)	·	20µM*	·	·	5%
Nc1cc(-c2ccncc2)c[nH]c1=O	?	11µM*	-2[20.6 µM]	?	1%
CC(C)N(C)S(=O)(=O)c1ccc(Cl)c(C(=O)O)c1	·	1%	·	·	2%
COc1ccc(CCNc2cc(N3CCN(C(=O)c4ccc(C)cc4)CC3)ccc2[N+](=O)[O-])cc1OC	-21	8.9µM*	·	-13%	9%
CN(C)S(=O)(=O)c1cccc(NC(=S)NCc2ccco2)c1	·	32µM*	·	·	0%
NC(=O)c1cccc([N+](=O)[O-])c1	·	0%	·	0%	-11%
Cc1ccc(C)c(OCCOCCN2CC(C)OC(C)C2)c1C (stereo not given)	?	16µM*	10	-9%	31%[38.3 µM]
O=C(NCC1CCCO1)c1cnn2c1NC(c1ccccc1)CC2C(F)(F)F (stereo not given)	-27	6%	-1	25µM*	24%[38.3 µM]
O=C(NC1CSC/C1=N\O)c1ccccc1 (stereo not given)	10	22µM*	-5	-11%	8%[38.3 µM]
O=C1C2C3C=CC(C2C(=O)N1CN1CCOCC1)C1C2C(=O)N(CN4CCOCC4)C(=O)C2C31 (stereo not given)	·	17%[13.5 µM]	·	-5%	-4%
O=S(=O)(Nc1nc2c(s1)CCCC2)c1ccc(Br)cc1	-10	13µM*	4	-15%	30%
c1csc(CNc2nc(-c3ccc4c(c3)OCO4)nc3ccccc23)c1	·	?	·	·	11%
N#Cc1c(Nc2ccccc2)sc(C(=O)c2ccccc2)c1N	29	13µM*	3	-29%	12%
CCCOc1ccc(OCCSc2ncccn2)cc1	?	2%	1	14µM*	-2%
Cc1ccc(C(=O)CSc2nnc(-c3ccco3)n2C)cc1	·	5%	·	·	-5%
Cn1nc(C(=O)Nc2nc3ccccc3[nH]2)c2ccccc2c1=O	?	-4%	5	-15%	10%
CCOC(=O)Cn1c(=NC(=O)c2cc(-c3cccs3)nc3ccccc23)sc2cc(S(N)(=O)=O)ccc21	-10	?	·	?	-1%
CCN(CC)S(=O)(=O)c1ccc(-c2nnc(SCC(=O)Nc3cc(OC)cc(OC)c3)o2)cc1	-20	13µM*	1	-9%	18%[38.3 µM]
O=S(=O)(c1ccc2oc(=S)[nH]c2c1)N1CCCCC1	·	20µM*	·	·	·
CCCCc1c(C)nc2ccccc2c1SCCC#N	28	7.1µM*	-5	-26%	1%
